Assay outcomes from PubChem.
This excerpt belongs to a sample that is enriched for hits.
DT40 TDP1 CPT – qHTS for Inhibitors of human tyrosyl-DNA phosphodiesterase 1 (TDP1): qHTS in cells in presence of CPT | 420,000 tested, 12% active | chicken DT40 Tdp1-/-;hTDP1 cells + 20 nM CPT, ATP luminescence, 48 h | Potency, µM (top dose mostly 46.2 µM), without a hit: top-dose activity change, negative = growth inhibition, hits mostly inhibitors | AID 686979, 2013; note: potency is the fitted concentration of half-maximal effect; nearly all actives have a fitted effect of over 55% in size
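Chicken DT40 Tdp1-/- cells complemented with human TDP1, 400 cells/well, exposed to compounds plus 20 nM camptothecin for at least 48 h at 37 C; viability read as ATP content by CellTiter-Glo luminescence.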
ALOX12 inh – Primary qHTS assay for inhibitors of human arachidonate 12S-lipoxygenase (ALOX12): Round 2. 580,000 tested, 1.1% active. Polyunsaturated fatty acid lipoxygenase ALOX12 (Homo sapiens), P18054. purified 12hLO, xylenol orange hydroperoxide absorbance. AID 1671190, 2021. Potency, µM (titrated, usually from 108 µM), for inactives: at the highest dose activity change, negative = inhibition, hits mostly inhibitors; note: potency is the fitted concentration of half-maximal effect
Target sequence (P18054 whole entry, looked up): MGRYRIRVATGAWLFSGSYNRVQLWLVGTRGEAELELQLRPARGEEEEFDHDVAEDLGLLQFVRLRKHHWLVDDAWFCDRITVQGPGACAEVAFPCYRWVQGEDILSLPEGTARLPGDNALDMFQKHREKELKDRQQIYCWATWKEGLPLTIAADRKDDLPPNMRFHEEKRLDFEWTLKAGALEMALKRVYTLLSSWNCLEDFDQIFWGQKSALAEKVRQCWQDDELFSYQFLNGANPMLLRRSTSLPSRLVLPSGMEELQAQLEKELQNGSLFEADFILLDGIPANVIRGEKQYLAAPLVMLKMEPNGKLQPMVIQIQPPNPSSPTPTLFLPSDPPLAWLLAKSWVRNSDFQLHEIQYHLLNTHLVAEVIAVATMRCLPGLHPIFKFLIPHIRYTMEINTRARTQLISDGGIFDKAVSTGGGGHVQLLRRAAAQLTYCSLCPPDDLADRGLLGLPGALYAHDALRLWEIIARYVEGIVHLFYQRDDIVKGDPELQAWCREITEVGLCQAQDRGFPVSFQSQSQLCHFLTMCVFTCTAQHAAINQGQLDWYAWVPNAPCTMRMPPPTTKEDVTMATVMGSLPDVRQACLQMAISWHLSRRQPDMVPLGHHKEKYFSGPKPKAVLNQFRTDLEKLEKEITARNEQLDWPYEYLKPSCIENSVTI
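Purified human 12hLO (150 nM final) in 25 mM Hepes, 0.01% Triton X-100, pH 7.0 was preincubated 15 min at room temperature with compound. Then 40 uM arachidonic acid was added, 30 min. Hydroperoxide was read by Fe-XO absorbance ratio 573/405 nm.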
HT1080-NT tox – qHTS for induction of synthetic lethality in tumor cells producing 2HG: qHTS for the HT-1080-NT fibrosarcoma cell line. HT-1080-NT fibrosarcoma viability, CellTiter-Glo ATP luminescence, 48 h. Potency, µM (doses to about 46.1 µM), for the others: at the highest dose activity, negative = less viability, most hits filed as cytotoxic. 360,000 tested, 1.6% active;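 note: NT is the 2HG producing partner of a matched IDH1 knockdown line; potency is the fitted concentration of half-maximal effect; 0% = DMSO-treated cells and -100% = media-only wells without cells; nearly all actives have a fitted effect of over 55% in size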
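Viability by CellTiter-Glo luminescence after 48 h compound exposure at 37C of HT-1080-NT cells (750/well, RPMI, 5% FBS). % activity scaled between DMSO wells and medium-only wells, then curve-fitted and categorized by curve class.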
HT1080 IDH1KD tx – qHTS for induction of synthetic lethality in tumor cells producing 2HG: qHTS for the HT-1080-IDH1KD cell line | Potency, µM (top dose mostly 46.1 µM), for the others: at the top dose activity, negative = toxicity, actives largely listed as cytotoxic | HT-1080 IDH1 knockdown viability, ATP luminescence, 48 h | 360,000 tested, 2% active;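 note: potency is the fitted concentration of half-maximal effect; 0% = DMSO wells and -100% = cell-free medium wells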
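Viability of IDH1-knockdown HT-1080 fibrosarcoma cells was assessed by CellTiter-Glo after 48 h at 37 °C with titrated compound; concentration-effect curves were classified by fit quality and response size.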
TDP1 cell noCPT – qHTS for Inhibitors of human tyrosyl-DNA phosphodiesterase 1 (TDP1): qHTS in cells in absence of CPT. DT40 Tdp1-/- hTDP1 cells, no CPT, ATP luminescence, 48 h. Potency, µM (titrated, usually from 46.2 µM), inactives show at the top dose activity change, negative = growth inhibition, hits mostly inhibitors. 420,000 tested, 15% active. AID 686978, 2013; note: potency is the fitted concentration of half-maximal effect; nearly all actives have a fitted effect of over 55% in size
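Stably hTDP1-transfected Tdp1-null chicken DT40 cells were treated with library compounds minus camptothecin and grown for at least 48 hr at 37 °C, after which cellular ATP was quantified by luminescence.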
IL-1B inflam inh – qHTS for Inhibitors of Inflammasome Signaling: IL-1-beta AlphaLISA Primary Screen. THP-1 LPS/ATP IL-1B secretion, AlphaLISA, 16 h; hits give low values. activity change, % at 57.5 µM. 360,000 tested, 4.7% active. AID 743279, 2014; in the data active = activity change below about -50%; inconclusive = mostly about -30% to -49%
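Secreted IL-1B measured by AlphaLISA bead assay after 16 h compound exposure of THP-1 cells; compounds (final up to 57.5 uM) added 1 h before LPS (250 ng/mL) and ATP (1.25 mM) stimulation; lower signal means less secretion.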
Active calls of the source: *; u = inconclusive; x = no result given; [ ] = remark or other dose. Unless noted, calls come from the whole dose curve; as a rule, active = well fitted curve in the direction sought with a large enough effect; inconclusive = small, poorly fitted or top-dose-only effect, or another doubt; inactive = no such curve, though single readings can be large; an effect the other way counts as inactive or inconclusive. Unless noted, % is set by controls: 0 for no effect and ±100 for the full control effect.

SMILES	DT40 TDP1 CPT	ALOX12 inh	HT1080-NT tox	HT1080 IDH1KD tx	TDP1 cell noCPT	IL-1B inflam inh
Cc1occc1C(=O)N/N=C/c1ccc(Cl)c([N+](=O)[O-])c1	u	18%	-5%	-1%	u	-72*
CC(C)(C)n1nnnc1C(c1ccc(C(F)(F)F)cc1)N(Cc1ccc(F)cc1)Cc1ccco1 (stereo not drawn)	u	125%	u	-24%	21µM*	-15
Cc1ccc(C(C)C)c(OCC(=O)Nn2c(=O)[nH]c3ccccc3c2=O)c1	-22%	-7%	-6%	2%	u	-27
Clc1ccc(CN2CC[C@H]3C=CCc4cccc(c43)C2)cc1	u	-3%	-9%	-16%	21µM*	18
CCCN1CCC(N(C)C(=O)Nc2ccc(F)cc2)CC1	x	-36%	x	x	x	x
Cc1cc2oc(=O)cc(CSc3nncs3)c2cc1C	x	-1%	x	x	x	x
Oc1ccc(/C=N\Nc2nncc(-c3ccccc3)n2)cc1	u	6%	u	u	u	u
COc1ccc2nc(N3CCCC(C(=O)NCCCN4C(C)CCCC4C)C3)sc2c1 (stereo not drawn)	10%	u	-6%	-18%	-23%	-70*
COc1ccc(Cl)cc1C(=O)Nc1ccc2c(c1)CCC(=O)N2	x	15%	x	x	x	x
CCN(CC)S(=O)(=O)c1ccc(OC)c(NC(=O)CSCc2c(C)noc2C)c1	u	2%	-8%	-3%	23µM*	-23
COc1ccc(/C=c2\sc3nc(-c4ccccc4)c(-c4ccccc4)n3c2=O)cc1OC	u	0%	7%	3%	16µM*	-9
CC(C)CC(OC(=O)CC1Sc2ccccc2NC1=O)C(=O)NC1CCCC1 (stereo not drawn)	-6%	2%	-5%	-1%	u	0
COCCNC(=O)c1ccccc1N(Cc1ccccc1)S(=O)(=O)c1ccc(C)cc1	-16%	-7%	-16%	-10%	-18%	7
Cc1cc(C)c(NC(=O)CSc2nnc(C)n2C)c(Cl)c1	x	13%	x	x	x	x
CC(C)(C)n1nnnc1C(c1ccc(F)cc1)N(Cc1ccc(F)cc1)Cc1ccco1 (stereo not drawn)	u	0%	-19%	-19%	u	-18
COc1ccc(C2=NN(C(=O)CN3CCCCC3)C(c3ccc(C)cc3)C2)cc1 (stereo not drawn)	u	-2%	0%	-17%	u	-87*
CCOC(=O)C1(CCCc2ccccc2)CCN(C(=O)c2cnn(CC)c2)CC1	26µM*	9%	-8%	-2%	18µM*	-24
COc1ccc(Cn2c(SCc3ccc(C(=O)NC4CCCC4)cc3)nc3cccnc32)cc1	u	-12%	x	x	18µM*	x
Cc1ccc(OCc2cc(C(=O)N3CCCC(O)C3)no2)cn1 (stereo not drawn)	1%	7%	3%	20%	0%	24
CCN(CC)CCCNC(=O)C1CCN(C(=O)c2cc3sccc3n2Cc2ccc(F)cc2)CC1	-21%	u	u	u	-16%	-1
Cc1cc(C)cc(NC(=O)c2ccc3c(c2)CCN3S(C)(=O)=O)c1	3%	0%	-4%	-2%	2%	-18
O=C(c1[nH]c(C(F)(F)F)nc1-c1ccccc1)N1CCN(c2ccccn2)CC1	u	-12%	u	23µM*	u	41
CC(C)(C)c1nc(SCC(=O)Nc2nc3c(s2)CCCC3)c2ccccc2n1	15µM*	-6%	u	1.4µM*	12µM*	-4
N#CCCn1cc(/C=N/O)c(-c2ccc(-c3ccccc3)cc2)n1	23µM*	-23%	u	u	u	-19
CN1OC[C@@H]2CN(C(=S)NCCc3ccccc3)[C@H](c3ccccc3Br)C[C@@H]21	u	41%	-17%	u	16µM*	-25
SMILES	DT40 TDP1 CPT	ALOX12 inh	HT1080-NT tox	HT1080 IDH1KD tx	TDP1 cell noCPT	IL-1B inflam inh
O=C(Nc1ccc([N+](=O)[O-])cc1)Nc1ccc(OC(F)F)c(Cl)c1	2.3µM*	-12%	u	u	1.6µM*	-89*
Cc1ccc(C(=O)CC(=O)c2ccc(C)cc2)cc1	x	2%	x	x	x	x
COC(=O)c1c(NC(=O)COc2ccc(Cl)cc2)sc2c1CC(C)(C)NC2(C)C	2.9µM*	-28%	2%	-10%	3.7µM*	-97*
O=C1CCCc2c1cc(C(=O)NC1CCCCC1)c(=O)n2-c1ccc(C(F)(F)F)cc1	x	-21%	x	x	x	x
Cc1ccc(OCCOc2ccc(Cl)cc2/C=C(/C#N)c2ccccc2)cc1	x	-11%	x	x	x	x
CN(C(=O)Cc1cccc2cccnc12)C1CCS(=O)(=O)C1 (stereo not drawn)	x	1%	x	x	x	x
Cn1cccc1C(=O)N1CCC2(CC1)CCN(c1ccccn1)CC2	u	-2%[57.4 µM]	x	x	15µM*	x
CCOc1ccc(N(CC(=O)Nc2ccc(F)c(F)c2)S(=O)(=O)c2c(C)noc2C)cc1	u	16%	0%	-3%	u	-15
COc1ccccc1NS(=O)(=O)c1ccc(-c2coc(C)n2)cc1	x	-3%	x	x	x	x
Cn1ncc2c(NC3CCC(c4ccccc4)CC3)ncnc21 (stereo not drawn)	x	-23%	x	x	x	x
Cc1nn(C)c2c(=O)n(CC(=O)NCc3ccccc3Cl)ccc12	x	-3%	x	x	x	x
CCCCCCCCCC(=O)OCC	x	13%[176 µM]	x	x	x	x
O=C(Oc1ccccc1)N1CCC2(CCCN(c3ncccn3)C2)CC1	-25%	0%[57.4 µM]	x	x	18µM*	x
CC(OC(=O)Cc1n[nH]c(=O)c2ccccc12)C(=O)N(C)c1ccccc1 (stereo not drawn)	8.2µM*	-21%	u	u	16µM*	5
CCN=c1scc(-c2cccs2)n1/N=C/c1cc(OC)ccc1O	u	-14%	-17%	-25%	21µM*	-62*
Cc1ccccc1-c1nc(N2CCOCC2)cc2c1CN(CC1CC1)C2=O	x	13%[176 µM]	x	x	x	x
O=C(NCc1ccccc1)C1CCCN1S(=O)(=O)c1ccc(Cl)cc1 (stereo not drawn)	u	u	14%	-1%	-27%	0
Oc1cc(O)cc(C=Cc2ccc(O)c(O)c2)c1	x	3.1µM*	x	x	x	x
O=C(NCC1COc2ccccc2O1)c1cccc(S(=O)(=O)N2CCCCC2)c1 (stereo not drawn)	u	-1%	-9%	0%	u	12
Cc1cc(C)c(C#N)c(SCS(=O)Cc2ccccc2)n1 (stereo not drawn)	1%	7%	3%	u	-9%	-1
